Results taken from PubChem BioAssay AID1159580 (chemical genetic matrix, 2015).
About 2,000 (36%) of roughly 5,500 compounds were called active. Inconclusive results (about 18%) are left out. Rule as the data show it: active = normalized growth mostly below about 0.91 (no sharp cut-off); inconclusive = no clear call, values can overlap the other calls; inactive = mostly above about 0.92. Some of the results follow.

Test: chemical genetic growth profiling, strain panel (AID 1159580);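 also: tested at 20 µM; growth read once vehicle control cultures reached saturation at 30 °C; 1 = growth at the plate median or of vehicle wells; lower values mean less growth of the strain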
Conditions: growth OD

Measured: normalized growth

CC(C)NC[C@H](O)COc1cccc2ccccc12
inactive: S. cerevisiae deletion strains, locus YJR066W, strain TOR1, stronger effect = lower value 0.996 | S. cerevisiae deletion strains, locus YKL009W, strain mrt4, stronger effect = lower value 1.03 | S. cerevisiae deletion strains, locus YKL068W, stronger effect = lower value 1.01 | S. cerevisiae deletion strains, locus YKL085W, strain MDH1 (second series), stronger effect = lower value 0.999 | S. cerevisiae deletion strains, locus YKL085W, strain MDH1, stronger effect = lower value 0.999 | S. cerevisiae deletion strains, locus YKL160W, strain elf1, stronger effect = lower value 0.992 | S. cerevisiae deletion strains, locus YKR001C, strain vps1, stronger effect = lower value 1.04 | S. cerevisiae deletion strains, locus YKR026C, strain gcn3, stronger effect = lower value 0.978 | S. cerevisiae deletion strains, locus YKR091W, strain srl3, stronger effect = lower value 0.99 | S. cerevisiae deletion strains, locus YLL001W, strain dnm1, stronger effect = lower value 0.98 | S. cerevisiae deletion strains, locus YLL026W, stronger effect = lower value 0.98 | S. cerevisiae deletion strains, locus YLL041C, strain sdh2, stronger effect = lower value 0.997 | S. cerevisiae deletion strains, locus YLR027C, strain aat2, stronger effect = lower value 0.987 | S. cerevisiae deletion strains, locus YLR039C, strain RIC1, stronger effect = lower value 1.05 | S. cerevisiae deletion strains, locus YLR058C, strain SHM2, stronger effect = lower value 1.01 | S. cerevisiae deletion strains, locus YLR102C, strain apc9, stronger effect = lower value 1.02 | S. cerevisiae deletion strains, locus YLR113W, strain HOG1, stronger effect = lower value 1 | S. cerevisiae deletion strains, locus YLR221C, strain rsa3, stronger effect = lower value 0.991 | S. cerevisiae deletion strains, locus YLR258W, strain gsy2, stronger effect = lower value 0.985 | S. cerevisiae deletion strains, locus YLR262C, strain YPT6 (second series), stronger effect = lower value 0.974 | S. cerevisiae deletion strains, locus YLR262C, strain YPT6, stronger effect = lower value 1.02 | S. cerevisiae deletion strains, locus YLR268W, strain sec22, stronger effect = lower value 1.01 | S. cerevisiae deletion strains, locus YLR320W, strain mms22, stronger effect = lower value 0.973 | S. cerevisiae deletion strains, locus YLR330W, strain CHS5, stronger effect = lower value 1.01 | S. cerevisiae deletion strains, locus YLR342W, strain FKS1 (second series), stronger effect = lower value 0.963 | S. cerevisiae deletion strains, locus YLR342W, strain FKS1, stronger effect = lower value 0.986 | S. cerevisiae deletion strains, locus YLR357W, strain rsc2, stronger effect = lower value 0.978 | S. cerevisiae deletion strains, locus YLR370C, strain arc18, stronger effect = lower value 0.999 | S. cerevisiae deletion strains, locus YLR371W, strain rom2, stronger effect = lower value 1.03 | S. cerevisiae deletion strains, locus YLR384C, strain iki3, stronger effect = lower value 0.963 | S. cerevisiae deletion strains, locus YLR418C, strain cdc73, stronger effect = lower value 1.02 | S. cerevisiae deletion strains, locus YML016C, strain PPZ1, stronger effect = lower value 1 | S. cerevisiae deletion strains, locus YML032C, strain rad52, stronger effect = lower value 0.997 | S. cerevisiae deletion strains, locus YML120C, strain ndi1, stronger effect = lower value 1 | S. cerevisiae deletion strains, locus YML124C, strain tub3, stronger effect = lower value 1.02 | S. cerevisiae deletion strains, locus YMR058W, strain fet3, stronger effect = lower value 0.995 | S. cerevisiae deletion strains, locus YMR078C, strain ctf18, stronger effect = lower value 1.03 | S. cerevisiae deletion strains, locus YMR125W, strain sto1, stronger effect = lower value 0.966 | S. cerevisiae deletion strains, locus YMR129W, stronger effect = lower value 0.988 | S. cerevisiae deletion strains, locus YMR205C, strain PFK2, stronger effect = lower value 0.971 | S. cerevisiae deletion strains, locus YMR223W, strain ubp8, stronger effect = lower value 1.06 | S. cerevisiae deletion strains, locus YMR231W, strain pep5, stronger effect = lower value 0.988 | S. cerevisiae deletion strains, locus YMR263W, strain SAP30, stronger effect = lower value 1.01 | S. cerevisiae deletion strains, locus YMR307W, strain GAS1, stronger effect = lower value 1.06 | S. cerevisiae deletion strains, locus YNL067W, strain RPL9B, stronger effect = lower value 1.03 | S. cerevisiae deletion strains, locus YNL071W, strain lat1, stronger effect = lower value 0.997 | S. cerevisiae deletion strains, locus YNL183C, strain NPR1, stronger effect = lower value 0.995 | S. cerevisiae deletion strains, locus YNL209W, strain ssb2, stronger effect = lower value 0.987 | S. cerevisiae deletion strains, locus YNL233W, strain BNI4, stronger effect = lower value 1.02 | S. cerevisiae deletion strains, locus YNL248C, strain rpa49, stronger effect = lower value 0.989 | S. cerevisiae deletion strains, locus YNL250W, strain rad50, stronger effect = lower value 1.04 | S. cerevisiae deletion strains, locus YNL271C, strain bni1, stronger effect = lower value 1.02 | S. cerevisiae deletion strains, locus YNL298W, strain CLA4, stronger effect = lower value 1.01 | S. cerevisiae deletion strains, locus YNL307C, strain MCK1, stronger effect = lower value 1.02 | S. cerevisiae deletion strains, locus YNL322C, strain KRE1 (second series), stronger effect = lower value 0.977 | S. cerevisiae deletion strains, locus YNL322C, strain KRE1, stronger effect = lower value 1.01 | S. cerevisiae deletion strains, locus YNR049C, strain mso1, stronger effect = lower value 0.989 | S. cerevisiae deletion strains, locus YNR052C, strain pop2, stronger effect = lower value 1.01 | S. cerevisiae deletion strains, locus YOL012C, strain htz1 0.826 | S. cerevisiae deletion strains, locus YOL147C, strain pex11, stronger effect = lower value 1.02 | S. cerevisiae deletion strains, locus YOR001W, strain rrp6, stronger effect = lower value 0.994 | S. cerevisiae deletion strains, locus YOR061W, strain CKA2, stronger effect = lower value 1 | S. cerevisiae deletion strains, locus YOR069W, strain VPS5, stronger effect = lower value 1.01 | S. cerevisiae deletion strains, locus YOR070C, strain gyp1, stronger effect = lower value 0.998 | S. cerevisiae deletion strains, locus YOR080W, strain dia2, stronger effect = lower value 0.977 | S. cerevisiae deletion strains, locus YOR083W, strain WHI5, stronger effect = lower value 1.01 | S. cerevisiae deletion strains, locus YOR106W, strain vam3, stronger effect = lower value 0.997 | S. cerevisiae deletion strains, locus YOR136W, strain idh2, stronger effect = lower value 1.03 | S. cerevisiae deletion strains, locus YOR144C, strain elg1, stronger effect = lower value 1.02 | S. cerevisiae deletion strains, locus YOR184W, strain ser1, stronger effect = lower value 1.03 | S. cerevisiae deletion strains, locus YOR231W, strain MKK1, stronger effect = lower value 1.02 | S. cerevisiae deletion strains, locus YOR265W, strain rbl2, stronger effect = lower value 0.988 | S. cerevisiae deletion strains, locus YOR270C, strain vph1, stronger effect = lower value 1.03 | S. cerevisiae deletion strains, locus YOR290C, strain snf2, stronger effect = lower value 0.988 | S. cerevisiae deletion strains, locus YOR316C, strain cot1, stronger effect = lower value 1.03 | S. cerevisiae deletion strains, locus YPL051W, strain arl3, stronger effect = lower value 0.993 | S. cerevisiae deletion strains, locus YPL055C, strain LGE1, stronger effect = lower value 1.02 | S. cerevisiae deletion strains, locus YPL078C, strain atp4, stronger effect = lower value 1.01 | S. cerevisiae deletion strains, locus YPL106C, strain sse1, stronger effect = lower value 0.98 | S. cerevisiae deletion strains, locus YPL240C, strain hsp82, stronger effect = lower value 0.999 | S. cerevisiae deletion strains, locus YPL241C, strain CIN2, stronger effect = lower value 1.01 | S. cerevisiae deletion strains, locus YPL256C, strain CLN2, stronger effect = lower value 1.07 | S. cerevisiae deletion strains, locus YPR119W, strain clb2, stronger effect = lower value 1.03 | S. cerevisiae deletion strains, locus YPR141C, strain kar3, stronger effect = lower value 1.02 | S. cerevisiae deletion strains, locus YPR163C, strain tif3, stronger effect = lower value 1.02 | S. cerevisiae deletion strains, locus YPR167C, strain met16, stronger effect = lower value 1.03 | S. cerevisiae deletion strains, strain wtn01, stronger effect = lower value 1.01 | S. cerevisiae strains, strain wild type, stronger effect = lower value 1.01
